The results in this text go back to ChEMBL document CHEMBL2218924, “A broad activity screen in support of a chemogenomic map for kinase signalling research and drug discovery” (Biochem J, 2013).

Assay [1] deals with T1, Casein kinase II (Homo sapiens) (UniProt P67870+P68400+P19784). The settings on record: at 1 µM.
The target in assay [2] is T1, Casein kinase II (Homo sapiens). The settings on record: at 10 µM.
For assay [3], the target named is Casein kinase II subunit alpha' (Homo sapiens) (UniProt P19784). The settings on record: at 1 µM.
Casein kinase II subunit alpha' (Homo sapiens), sequence (P19784 whole entry, looked up): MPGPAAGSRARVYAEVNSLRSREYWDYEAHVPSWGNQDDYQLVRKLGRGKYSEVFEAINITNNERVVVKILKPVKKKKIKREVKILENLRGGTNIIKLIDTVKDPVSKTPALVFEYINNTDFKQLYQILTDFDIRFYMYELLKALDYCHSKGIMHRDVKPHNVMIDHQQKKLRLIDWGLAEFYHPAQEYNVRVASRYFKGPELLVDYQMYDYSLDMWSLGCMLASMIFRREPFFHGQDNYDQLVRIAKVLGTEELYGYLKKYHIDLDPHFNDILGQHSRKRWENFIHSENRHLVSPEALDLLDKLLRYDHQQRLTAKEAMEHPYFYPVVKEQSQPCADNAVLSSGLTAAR
Assay [4] has the same target. The settings on record: at 10 µM.
The target of assay [5] is Dual specificity protein kinase CLK2 (Homo sapiens) (UniProt P49760). The settings on record: at 1 µM.
Dual specificity protein kinase CLK2 (Homo sapiens), sequence (P49760 whole entry, looked up): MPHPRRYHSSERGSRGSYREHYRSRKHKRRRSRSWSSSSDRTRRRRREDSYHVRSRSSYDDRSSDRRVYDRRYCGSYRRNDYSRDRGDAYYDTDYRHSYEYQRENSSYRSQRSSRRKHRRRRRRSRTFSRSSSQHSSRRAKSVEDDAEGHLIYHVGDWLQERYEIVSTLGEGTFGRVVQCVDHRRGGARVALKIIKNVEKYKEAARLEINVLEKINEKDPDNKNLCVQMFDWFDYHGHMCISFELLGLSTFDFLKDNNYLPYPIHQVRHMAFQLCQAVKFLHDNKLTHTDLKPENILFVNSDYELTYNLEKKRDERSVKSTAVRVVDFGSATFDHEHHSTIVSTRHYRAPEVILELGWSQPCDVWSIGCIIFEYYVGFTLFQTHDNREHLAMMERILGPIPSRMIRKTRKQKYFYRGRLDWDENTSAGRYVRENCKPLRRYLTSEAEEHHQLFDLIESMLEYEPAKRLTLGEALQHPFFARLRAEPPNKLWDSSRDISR
Assay [6] has the same target. The settings on record: at 10 µM.
Assay [7] concerns the target Dual specificity protein kinase CLK3 (Homo sapiens) (UniProt P49761). The settings on record: at 1 µM.
Assay [8] shares this target. The settings on record: at 10 µM.
Assay [9] concerns the target Tyrosine-protein kinase CSK (Homo sapiens) (UniProt P41240). The settings on record: at 1 µM.
For assay [10] the target is unchanged. The settings on record: at 10 µM.
Assay [11] concerns the target Calcium/calmodulin-dependent protein kinase type 1 (Homo sapiens) (UniProt Q14012). The settings on record: at 1 µM.
For assay [12] the target is unchanged. The settings on record: at 10 µM.
For assay [13], the target named is Calcium/calmodulin-dependent protein kinase type II subunit beta (Homo sapiens) (UniProt Q13554). The settings on record: at 1 µM.
Calcium/calmodulin-dependent protein kinase type II subunit beta (Homo sapiens), sequence (Q13554 whole entry): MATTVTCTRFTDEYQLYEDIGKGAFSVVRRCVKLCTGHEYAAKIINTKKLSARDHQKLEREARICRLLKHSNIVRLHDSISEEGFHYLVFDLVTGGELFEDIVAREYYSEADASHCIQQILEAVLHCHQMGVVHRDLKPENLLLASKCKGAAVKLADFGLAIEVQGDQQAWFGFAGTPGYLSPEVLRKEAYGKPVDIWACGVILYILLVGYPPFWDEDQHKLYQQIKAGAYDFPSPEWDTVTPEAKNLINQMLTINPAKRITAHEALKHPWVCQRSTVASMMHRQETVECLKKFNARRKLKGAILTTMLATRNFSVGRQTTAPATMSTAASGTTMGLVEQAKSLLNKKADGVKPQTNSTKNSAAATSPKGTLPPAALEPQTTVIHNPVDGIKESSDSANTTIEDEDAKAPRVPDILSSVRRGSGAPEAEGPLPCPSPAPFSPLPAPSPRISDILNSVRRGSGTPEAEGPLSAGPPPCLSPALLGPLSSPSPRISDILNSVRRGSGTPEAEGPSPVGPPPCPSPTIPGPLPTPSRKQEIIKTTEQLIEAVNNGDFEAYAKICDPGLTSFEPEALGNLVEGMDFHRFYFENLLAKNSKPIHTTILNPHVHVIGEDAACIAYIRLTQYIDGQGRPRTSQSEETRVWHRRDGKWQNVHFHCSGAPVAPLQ
For assay [14] the target is unchanged. The settings on record: at 10 µM.
Assay [15] deals with Calcium/calmodulin-dependent protein kinase type II subunit gamma (Homo sapiens) (UniProt Q13555). The settings on record: at 1 µM.
Calcium/calmodulin-dependent protein kinase type II subunit gamma (Homo sapiens), sequence (Q13555 whole entry): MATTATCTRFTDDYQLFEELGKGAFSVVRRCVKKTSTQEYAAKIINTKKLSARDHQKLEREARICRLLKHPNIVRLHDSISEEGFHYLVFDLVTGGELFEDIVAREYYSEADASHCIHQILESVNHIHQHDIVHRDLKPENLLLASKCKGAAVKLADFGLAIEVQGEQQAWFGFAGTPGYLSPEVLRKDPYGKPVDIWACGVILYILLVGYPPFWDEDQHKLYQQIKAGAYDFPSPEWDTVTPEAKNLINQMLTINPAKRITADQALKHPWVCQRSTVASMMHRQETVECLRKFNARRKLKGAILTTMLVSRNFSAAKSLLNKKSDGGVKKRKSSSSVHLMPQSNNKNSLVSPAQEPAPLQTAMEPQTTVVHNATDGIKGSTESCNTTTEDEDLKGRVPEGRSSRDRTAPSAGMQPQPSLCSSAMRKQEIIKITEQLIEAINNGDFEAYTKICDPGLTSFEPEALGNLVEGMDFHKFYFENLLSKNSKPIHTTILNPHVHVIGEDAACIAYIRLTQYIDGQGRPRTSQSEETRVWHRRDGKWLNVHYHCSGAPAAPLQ
Assay [16] has the same target. The settings on record: at 10 µM.
In assay [17] the target is Calcium/calmodulin-dependent protein kinase type II subunit delta (Homo sapiens) (UniProt Q13557). The settings on record: at 1 µM.
Calcium/calmodulin-dependent protein kinase type II subunit delta (Homo sapiens), sequence (Q13557 whole entry): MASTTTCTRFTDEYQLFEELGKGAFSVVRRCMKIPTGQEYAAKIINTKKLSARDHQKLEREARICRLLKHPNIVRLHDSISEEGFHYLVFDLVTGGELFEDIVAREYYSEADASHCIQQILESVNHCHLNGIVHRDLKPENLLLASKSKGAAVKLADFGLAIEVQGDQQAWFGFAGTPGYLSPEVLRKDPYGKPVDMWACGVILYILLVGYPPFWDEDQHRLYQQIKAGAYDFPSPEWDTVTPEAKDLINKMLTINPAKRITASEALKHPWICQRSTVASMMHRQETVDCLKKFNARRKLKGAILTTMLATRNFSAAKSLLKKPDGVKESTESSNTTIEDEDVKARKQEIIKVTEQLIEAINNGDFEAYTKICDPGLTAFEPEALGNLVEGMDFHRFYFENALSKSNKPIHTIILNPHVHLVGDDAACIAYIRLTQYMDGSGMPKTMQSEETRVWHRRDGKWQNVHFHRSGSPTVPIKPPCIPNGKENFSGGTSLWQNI
The target is the same in assay [18]. The settings on record: at 10 µM.
The target in assay [19] is T2, Calcium/calmodulin-dependent protein kinase type IV (Homo sapiens) (UniProt Q16566).
T2 sequence (whole entry): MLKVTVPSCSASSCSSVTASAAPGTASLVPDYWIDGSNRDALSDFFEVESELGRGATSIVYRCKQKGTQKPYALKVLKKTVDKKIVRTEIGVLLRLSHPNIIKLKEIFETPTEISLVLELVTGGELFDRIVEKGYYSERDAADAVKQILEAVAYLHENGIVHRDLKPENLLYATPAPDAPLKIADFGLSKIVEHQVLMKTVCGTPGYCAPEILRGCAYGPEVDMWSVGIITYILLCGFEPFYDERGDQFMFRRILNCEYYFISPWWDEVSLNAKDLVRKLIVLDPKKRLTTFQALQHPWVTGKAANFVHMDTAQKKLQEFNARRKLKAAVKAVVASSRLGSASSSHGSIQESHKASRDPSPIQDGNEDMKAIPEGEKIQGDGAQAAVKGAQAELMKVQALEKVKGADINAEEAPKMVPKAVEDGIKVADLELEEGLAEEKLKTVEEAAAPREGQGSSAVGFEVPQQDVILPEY
The settings on record: at 1 µM.

Assay [20] concerns the target T2, Calcium/calmodulin-dependent protein kinase type IV (Homo sapiens). The settings on record: at 10 µM.

SMILES strings stand for the structures.

Calcium/calmodulin-dependent protein kinase type 1 (Homo sapiens), sequence (Q14012 whole entry, looked up): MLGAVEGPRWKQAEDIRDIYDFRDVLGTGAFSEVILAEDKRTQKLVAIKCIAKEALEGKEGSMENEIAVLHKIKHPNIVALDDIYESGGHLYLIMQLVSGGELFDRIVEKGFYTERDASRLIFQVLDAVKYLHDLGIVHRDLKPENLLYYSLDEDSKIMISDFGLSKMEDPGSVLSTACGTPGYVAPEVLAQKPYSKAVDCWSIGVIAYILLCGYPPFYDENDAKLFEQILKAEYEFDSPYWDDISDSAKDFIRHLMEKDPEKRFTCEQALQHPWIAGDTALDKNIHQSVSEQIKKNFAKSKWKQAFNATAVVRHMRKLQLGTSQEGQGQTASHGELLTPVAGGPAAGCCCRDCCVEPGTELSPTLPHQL
Tyrosine-protein kinase CSK (Homo sapiens), sequence (P41240 2-450 limits assumed): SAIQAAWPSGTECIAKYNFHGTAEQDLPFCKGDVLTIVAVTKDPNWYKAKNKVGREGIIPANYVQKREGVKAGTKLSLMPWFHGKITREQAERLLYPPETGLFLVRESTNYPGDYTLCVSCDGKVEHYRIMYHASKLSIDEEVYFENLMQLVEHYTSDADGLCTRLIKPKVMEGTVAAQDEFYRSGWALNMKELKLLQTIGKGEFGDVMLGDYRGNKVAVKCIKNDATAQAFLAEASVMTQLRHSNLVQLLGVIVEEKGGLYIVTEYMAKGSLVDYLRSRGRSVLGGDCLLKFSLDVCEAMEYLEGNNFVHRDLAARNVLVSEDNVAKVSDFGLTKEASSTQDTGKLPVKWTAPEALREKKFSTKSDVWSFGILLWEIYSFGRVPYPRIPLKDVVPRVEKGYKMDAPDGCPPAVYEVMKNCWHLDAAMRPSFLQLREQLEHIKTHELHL
T1 sequence (P19784 whole entry, looked up): as the sequence (P19784 whole entry, looked up) above
T1 sequence (P67870 whole entry, looked up): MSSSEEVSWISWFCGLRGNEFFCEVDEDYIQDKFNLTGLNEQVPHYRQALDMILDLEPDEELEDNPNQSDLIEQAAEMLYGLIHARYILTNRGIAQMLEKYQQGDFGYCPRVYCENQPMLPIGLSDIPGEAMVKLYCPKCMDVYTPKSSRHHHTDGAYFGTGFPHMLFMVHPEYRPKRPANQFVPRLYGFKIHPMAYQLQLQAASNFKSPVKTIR
T1 sequence (P68400 whole entry, looked up): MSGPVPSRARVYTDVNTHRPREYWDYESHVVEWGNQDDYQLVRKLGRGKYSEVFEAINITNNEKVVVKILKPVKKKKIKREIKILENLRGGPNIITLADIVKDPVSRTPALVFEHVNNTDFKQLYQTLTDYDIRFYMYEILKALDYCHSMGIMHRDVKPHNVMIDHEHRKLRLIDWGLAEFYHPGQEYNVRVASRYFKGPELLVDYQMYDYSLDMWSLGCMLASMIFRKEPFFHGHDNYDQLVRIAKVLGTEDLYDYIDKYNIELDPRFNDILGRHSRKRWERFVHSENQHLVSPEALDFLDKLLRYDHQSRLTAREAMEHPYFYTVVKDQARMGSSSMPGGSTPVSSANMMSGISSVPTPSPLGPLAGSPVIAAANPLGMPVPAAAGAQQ
Dual specificity protein kinase CLK3 (Homo sapiens), sequence (P49761 whole entry, looked up): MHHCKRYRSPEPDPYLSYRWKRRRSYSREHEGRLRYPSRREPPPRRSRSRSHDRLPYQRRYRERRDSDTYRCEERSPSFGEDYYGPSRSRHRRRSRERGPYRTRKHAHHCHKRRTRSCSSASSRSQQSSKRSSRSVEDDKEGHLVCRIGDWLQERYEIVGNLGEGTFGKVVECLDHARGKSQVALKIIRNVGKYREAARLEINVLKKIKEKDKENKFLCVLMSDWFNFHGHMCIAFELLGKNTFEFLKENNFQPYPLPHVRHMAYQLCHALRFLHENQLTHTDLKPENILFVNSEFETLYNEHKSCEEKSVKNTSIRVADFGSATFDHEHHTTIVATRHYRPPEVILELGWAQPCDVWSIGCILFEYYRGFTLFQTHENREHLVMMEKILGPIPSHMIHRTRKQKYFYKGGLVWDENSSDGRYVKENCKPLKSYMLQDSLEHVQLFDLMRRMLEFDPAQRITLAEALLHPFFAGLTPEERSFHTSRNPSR

As a reminder, the residual activity is the signal under treatment as a percentage of the control signal. In the case of `O=C1c2ccccc2-[n+]2ccc3c([nH]c4ccccc43)c21`, the residual activity came to 87% in [1]; 71% in [2]; 104% in assay [3]; 85% in [4]; 114% in assay [5]; 103% in [6]. Besides, the residual activity in assay [7] came out at 79%; in [8], 72%; in assay [9], 86%; in assay [10] it was 88%; in assay [11] it was 81%; in assay [12], 68%. Further, the residual activity was 92% in [13]; 76% in assay [14]; 103% in assay [15]; 78% in assay [16]; 95% in [17]; 81% in assay [18]. Besides, the figures for the residual activity in assay [19] and in assay [20] were 102% and 93%, respectively.

For the compound `O=C1NC(=O)c2cc(Nc3ccc(F)cc3)c(Nc3ccc(F)cc3)cc21`, the residual activity in [1] came to 90%; in assay [2], 110%; in [3], 125%; in assay [4], 96%; in [5], 100%; in [6], 40%. For the same compound, the residual activity in assay [7] came out at 79%; in assay [8] it was 129%; in assay [9], 98%; in assay [10], 93%; in assay [11] it was 109%; in assay [12] it was 71%. Further, the residual activity came out at 85% in assay [13]; 50% in [14]; 111% in assay [15]; 102% in [16]; 110% in [17]; 88% in [18]. The residual activity in [19] came to 119%; in assay [20], 66%.

For the compound `COc1cc2ncnc(Nc3ccc(Oc4ccccc4)cc3)c2cc1OC`, the residual activity was 93% in [1]; 100% in [2]; 114% in assay [3]; 108% in assay [4]; 108% in assay [5]; 106% in assay [6]. The residual activity in [7] turned out to be 82%; in assay [8], 99%; in [9], 12%; in assay [10] it was 3%; in assay [11] it was 102%; in assay [12] it was 76%. The residual activity came to 88% in assay [13]; 84% in [14]; 102% in assay [15]; 102% in assay [16]; 105% in assay [17]; 111% in assay [18]. In addition, the residual activity came to 103% in [19] and 104% in assay [20].

In the case of `Ic1cccc(CSc2nnc(-c3ccncc3)o2)c1`, the residual activity in [1] came to 87%; in assay [2], 87%; in [3] it was 101%; in assay [4], 97%; in [5], 12%; in assay [6], 13%. Further, the residual activity in assay [7] was 65%; in [8], 45%; in [9], 104%; in assay [10], 94%; in assay [11], 97%; in assay [12], 79%. Further, the residual activity in assay [13] amounted to 75%; in assay [14], 55%; in assay [15] it was 85%; in assay [16], 74%; in [17], 73%; in [18], 65%. Further, the residual activity was found to be 106% in [19] and 100% in [20].

Take `COc1cccc(-c2cc(=O)c3ccccc3o2)c1N`: the residual activity in assay [1] turned out to be 94%; in assay [2], 96%; in assay [3], 119%; in assay [4], 106%; in assay [5], 116%; in assay [6], 105%. For the same compound, the residual activity worked out at 90% in assay [7]; 71% in assay [8]; 104% in assay [9]; 111% in assay [10]; 97% in [11]; 82% in assay [12]. The residual activity in assay [13] came out at 92%; in assay [14] it was 87%; in assay [15], 98%; in assay [16] it was 98%; in [17], 101%; in assay [18] it was 99%. Moreover, the residual activity in [19] and in assay [20] was 108% each time.

`Oc1ccc(Nc2nc(-c3ccc(Cl)cc3)cs2)cc1`: the residual activity in assay [1] came out at 101%; in [2], 97%; in assay [3] it was 100%; in assay [4] it was 99%; in assay [5] it was 118%; in assay [6], 101%. Besides, the residual activity in assay [7] came to 92%; in [8] it was 75%; in assay [9] it was 98%; in assay [10], 113%; in [11] it was 94%; in [12], 53%. The residual activity in assay [13] amounted to 98%; in assay [14], 92%; in [15] it was 98%; in assay [16], 89%; in assay [17], 102%; in assay [18], 98%. In addition, the residual activity was found to be 102% in assay [19] and 114% in [20].

For `O=C1Nc2cc(Br)ccc2/C1=C1/Nc2ccccc2/C1=N\O`, the residual activity in assay [1] is 94%; in assay [2], 86%; in assay [3], 94%; in [4], 57%; in assay [5] it was 92%; in assay [6], 74%. Moreover, the residual activity in assay [7] came out at 79%; in assay [8], 54%; in [9], 94%; in assay [10] it was 89%; in assay [11] it was 59%; in assay [12] it was 12%. Besides, the residual activity turned out to be 15% in [13]; 8% in assay [14]; 3% in assay [15]; 2% in [16]; 1% in [17]; 2% in assay [18]. Besides, the residual activity came out at 59% in [19] and 73% in assay [20].

Take `Cc1nc2cc3nc(-c4cccs4)cnc3cc2n1C`: the residual activity was found to be 102% in assay [1]; 104% in assay [2]; 130% in [3]; 92% in assay [4]; 114% in assay [5]; 63% in [6]. Moreover, the residual activity in assay [7] was determined as 99%; in assay [8] it was 53%; in assay [9], 110%; in assay [10], 109%; in assay [11] it was 109%; in assay [12], 107%. Moreover, the residual activity is 100% in assay [13]; 93% in [14]; 103% in assay [15]; 84% in [16]; 106% in assay [17]; 85% in assay [18]. Further, the figures for the residual activity in assay [19] and in assay [20] were 129% and 101%, respectively.

With `Oc1n[nH]c2nnc(-c3c(-c4ccccc4)nn4ccccc34)cc12`, the residual activity was found to be 92% in assay [1]; 82% in [2]; 110% in [3]; 91% in [4]; 114% in assay [5]; 118% in [6]. Besides, the residual activity in [7] stood at 85%; in assay [8] it was 96%; in assay [9], 93%; in assay [10], 84%; in assay [11] it was 92%; in [12], 79%. Besides, the residual activity in assay [13] stood at 91%; in assay [14] it was 80%; in assay [15] it was 90%; in [16], 78%; in assay [17], 87%; in [18] it was 82%. For the same compound, the values for the residual activity in assay [19] and in assay [20] were 105% and 96%, respectively.

Turning to `O=C(Nc1cccc(Nc2cc(Nc3cccc(C(F)(F)F)c3)ncn2)c1)C1CC1`, the residual activity was determined as 107% in assay [1]; 104% in [2]; 114% in assay [3]; 103% in assay [4]; 99% in assay [5]; 101% in assay [6]. Also, the residual activity was found to be 89% in assay [7]; 32% in assay [8]; 114% in assay [9]; 96% in assay [10]; 114% in assay [11]; 57% in assay [12]. Moreover, the residual activity in [13] came out at 91%; in assay [14] it was 86%; in [15], 98%; in assay [16], 74%; in assay [17], 97%; in [18] it was 67%. Besides, the results for the residual activity in assay [19] and in assay [20] were 116% and 94%, respectively.

Take `O=C1NC(=O)/C(=C/c2ccc3c(c2)OC(F)(F)O3)S1`: the residual activity in assay [1] turned out to be 32%; in assay [2] it was 2%; in assay [3] it was 52%; in [4] it was 0%; in [5], 116%; in assay [6], 75%. The residual activity in assay [7] was 91%; in [8], 94%; in assay [9], 121%; in assay [10], 117%; in [11] it was 86%; in assay [12], 83%. For the same compound, the residual activity in assay [13] was 94%; in assay [14], 71%; in assay [15], 102%; in assay [16], 86%; in [17], 106%; in assay [18] it was 82%. In addition, the residual activity in assay [19] came out at 99%; in assay [20], 72%.

Take `COc1ccc(S(=O)(=O)N(CCO)c2ccccc2CN(C)C/C=C/c2ccc(Cl)cc2)cc1`: the residual activity in assay [1] turned out to be 89%; in assay [2], 94%; in assay [3], 106%; in [4], 95%; in [5] it was 127%; in assay [6], 102%. Also, the residual activity was found to be 89% in [7]; 86% in assay [8]; 115% in assay [9]; 84% in assay [10]; 92% in assay [11]; 38% in [12]. Also, the residual activity in assay [13] came to 96%; in assay [14] it was 20%; in [15], 107%; in assay [16], 67%; in assay [17], 101%; in assay [18], 47%. Besides, the residual activity in assay [19] came out at 106%; in assay [20], 92%.
